Screens from PubChem.
This excerpt belongs to a sample that is enriched for hits.
SF-1 inh: blocks the human nuclear receptor SF-1; hit rate 0.55% among 65,000; inhibition, % at 10 µM; Q13285; CHO-K1 Gal4-SF-1 LBD luciferase reporter;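 active = inhibition above the mean inhibition of all tested compounds plus 3 SD, cut at about 48% in these data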;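 note: 0% = SF-1 transfected cells with DMSO and 100% = mock-transfected cells lacking SF-1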
Target sequence (Q13285 whole entry, looked up, the tested form may be a part): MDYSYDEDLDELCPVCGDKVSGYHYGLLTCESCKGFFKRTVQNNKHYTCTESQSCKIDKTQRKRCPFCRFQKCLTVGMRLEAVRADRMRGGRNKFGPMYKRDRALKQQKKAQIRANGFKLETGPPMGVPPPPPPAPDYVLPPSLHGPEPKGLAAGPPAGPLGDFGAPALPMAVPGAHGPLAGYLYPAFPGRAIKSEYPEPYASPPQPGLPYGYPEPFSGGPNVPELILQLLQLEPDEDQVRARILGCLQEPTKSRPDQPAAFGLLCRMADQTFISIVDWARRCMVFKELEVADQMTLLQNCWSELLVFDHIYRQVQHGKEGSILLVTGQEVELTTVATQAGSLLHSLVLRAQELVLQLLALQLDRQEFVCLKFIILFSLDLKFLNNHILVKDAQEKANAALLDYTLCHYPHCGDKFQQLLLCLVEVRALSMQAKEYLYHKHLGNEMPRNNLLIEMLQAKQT
Numbers without * were called inactive.

SMILES | SF-1 inh
O=C(c1cc2c(=O)oc3ccccc3c2s1)N1CCN(c2ncccn2)CC1 | -4
Cc1cccc2[nH]c(-c3ccc(NC(=O)c4ccco4)cc3)nc12 | -74
CCN(CC)C(=O)CSc1ncnc2c(-c3cccs3)nsc12 | -68
O=C(Cn1c(=O)sc2ccccc21)NCCOc1ccccc1F | -10
Cc1cc(Nc2ccc(F)cc2F)n2ncnc2n1 | -9
COc1cc(C)nc(Oc2ccc(=O)[nH]n2)n1 | -5
CC(C)c1nc(SCC(=O)Nc2ccc3c(c2)OCCO3)c2c(=O)n(C)c(=O)n(C)c2n1 | 8
Cc1nc(NCCc2cnc[nH]2)c2oc3ccccc3c2n1 | 2
Cc1cc(C)c(C(=O)CSc2n[nH]c(=O)n2C2CC2)cc1C | 12
c1csc(-c2ccc3ccccc3n2)c1 | -79
CCCCOc1ccc(OC(=O)c2cccnc2)cc1 | 66*
COC(=O)C1=C(CN2CCN(C)CC2)NC(=O)NC1c1cc(C)ccc1C (configuration not stated) | 3
O=C(Nc1nc(-c2ccccn2)cs1)c1ccc(Cl)s1 | 95*
CCOC(=O)C1CCCN(C(=O)CCCOc2cc(=O)n(C)c3ccccc23)C1 (configuration not stated) | 14
CCC1Oc2ccccc2N(CC(=O)Nc2ccccc2OC)C1=O (configuration not stated) | -3
COc1ccc(NC(=O)Cn2c(=O)sc3ccccc32)c(OC)c1 | 12
Cc1cc(NC(=O)c2cc(-c3ccccn3)nc3ccccc23)no1 | 7
Fc1ccc(Nc2nc(N3CCOCC3)c3ccccc3n2)cc1 | 19
O=C(CCn1nc(-c2ccccc2)c2ccccc2c1=O)NCC1CCCO1 (configuration not stated) | -1
COc1ccc(NC(=O)C2CCN(c3nc(C)nc4c3CCC4)CC2)cc1 | -11
COc1cc(C(C#N)N2CCOCC2)ccc1O (configuration not stated) | -3
COc1ccc(-c2cc(C(=O)N3CCCCC3)no2)cc1OC | -77
CCc1ccc2oc(-c3cc(N)cc(C)c3O)nc2c1 | -39
COc1cc2c(C#N)c(N3CCN(c4ccccc4OC)CC3)nc(N)c2c(N)n1 | 73*
Cc1cc(C)nc(SCC(=O)N2CCCCC2)n1 | 8
SMILES | SF-1 inh
O=C(Nc1ccc2c(c1)OCO2)c1c(F)cccc1F | -58
COc1ccc(C(=O)Nn2c(SCC(=O)NCc3ccco3)nc3ccccc3c2=O)cc1 | 62*
O=S1(=O)Nc2c(ccc3cccnc23)-c2ccccc21 | 91*
O=C(Nc1nccs1)c1ccc(NC(=O)c2ccco2)cc1 | -56
Cc1c(-c2nc(N)nc(Nc3ccccc3)n2)oc2ccccc12 | -162
CCn1nnnc1-c1ccc(OC)c(S(=O)(=O)N2CCCCC2)c1 | -21
CNC(=O)c1c(NC(=O)c2nc3ccccc3s2)sc2c1CCC2 | -72
O=C(CCNc1ccccc1)c1ccc2c(c1)OCO2 | -62
FC(F)(F)c1cnc(Nc2ccc(N3CCOCC3)cc2)c(Cl)c1 | 4
O=C(NCCN1CCCC1)c1ccc2c(=O)n(CCc3ccccc3)c(=O)[nH]c2c1 | 3
O=C(CSc1nnc(-c2cccnc2)n1Cc1ccco1)N1c2ccccc2Sc2ccccc21 | 11
CN1CCN(c2ccc(NC(=O)c3ccc4c(c3)OCO4)cc2)CC1 | -61
COc1ccc(-c2cc3nc4n(c(=O)c3s2)CCC4)cc1 | 78*
CC(=O)c1ccc(NC(=O)c2ccn[nH]2)cc1 | -39
C=CCSc1nncn1/N=C/c1ccc(OC)cc1 | -83
O=C(Nc1nc(-c2ccccn2)cs1)c1ccc(S(=O)(=O)N2CCCCC2)cc1 | 64*
O=C(c1ccc(C23CC4CC(CC(C4)C2)C3)o1)N1CCOCC1 | -14
COC(=O)C(C)Oc1ccc2c3c(c(=O)oc2c1)CCCCC3 (configuration not stated) | -12
Cc1nc(CSc2nnc(C)s2)cs1 | 5
Oc1c(CN2CCOCC2)cc(COCc2ccccc2)c2cccnc12 | 73*
COc1ccc2c(c1)sc1nc(-c3ccccc3)cn12 | 89*
CC(=O)Nc1ccc(S(=O)(=O)Nc2cccc(N(C)S(C)(=O)=O)c2)cc1 | -2
COc1ccc(/C=N\n2nnc3ccccc32)cc1 | 70*
CN(CC(=O)N1CCN(c2ccccc2)CC1)S(=O)(=O)c1cnc[nH]1 | 6
CC(C)c1ccc(NC(=O)C2CCCN(S(=O)(=O)c3cnc[nH]3)C2)cc1 (configuration not stated) | -6
SMILES | SF-1 inh
Cc1cc(NO)nc(-c2ccc(Br)cc2)n1 | -64
N#CC1=C(N)C(C#N)(C#N)[C@H](c2ccncc2)[C@H]2CN(C(=O)OCc3ccccc3)CC=C12 | 48*
COc1ccc(CNC(=O)c2cccc(N3CCCC3=O)c2)cc1 | -24
CCCOc1ccc([C@@H]2C3CN(C(=O)OCC)CC=C3C(C#N)=C(N)C2(C#N)C#N)cc1OC (some centres not stated) | 6
O=C(NC(NCc1ccccn1)(C(F)(F)F)C(F)(F)F)c1ccco1 | -1
O=C(Nc1cccc(-c2nnc(-c3ccccc3)o2)c1)c1ccc(Br)o1 | -67
c1ccc(-n2c(Cc3cn4ccsc4n3)nnc2N2CCOCC2)cc1 | -6
CCOC(=O)CSc1nnc(CNC(=O)c2ccc(OC)cc2OC)n1-c1ccc(OC)cc1 | 14
C=CS(=O)(=O)c1ccc(Oc2ccc(S(=O)(=O)C=C)cc2)cc1 | 97*
c1ccc(-c2cccc(-c3ccccn3)n2)nc1 | 87*
CCN1CCN(C(c2ccc(F)cc2)c2nnnn2Cc2cccs2)CC1 (configuration not stated) | -23
Cc1ccc(NC(=O)CS(=O)CC(=O)NCC2CCCO2)cc1 (configuration not stated) | 8
COc1cc2c(cc1NC(=O)CSc1nnnn1-c1ccccc1)oc1ccccc12 | 84*
N#Cc1c(N2CCCC2)nc(N)c2c(N)nc(N3CCCC3)cc12 | -50
COc1ccc(-n2nc(C(=O)NCc3ccco3)c3c4ccccc4n(C)c3c2=O)cc1 | 26
Cc1ccccc1NC(=O)N1CCCC(c2nc(-c3ccc(C(C)C)cc3)no2)C1 (configuration not stated) | 51*
COc1ccc(-n2ncc3c(Nc4cccc(C)c4)ncnc32)cc1 | -80
Cc1cc(C(=O)CNCc2ccco2)c(C)n1-c1ccc(F)cc1 | -53
CCN(CC)c1ccc(-c2nn3c(-c4ccccc4OC)nnc3s2)cc1 | 67*
COC(=O)c1ccc(COc2ccc(-c3nn[nH]n3)cc2)cc1 | -24
COc1cccc(C(=O)Cn2c(N3CCOCC3)nc3c2c(=O)n(C)c(=O)n3C)c1 | -2
COc1cccc(C(=O)NCc2cccnc2)c1 | -22
Fc1ccc(Cn2nnnc2CN2CCc3ccccc3C2)cc1 | 19
Cc1cc(C)nc(N(C#N)CN2C(=O)c3ccccc3C2=O)n1 | 2
CN(C)c1cccc(C(=O)NC2CCCCCC2)c1 | -75
SMILES | SF-1 inh
CCOC(=O)CC(=O)CSc1nnc2c(n1)[nH]c1ccccc12 | -53
CCCCP(=O)(CCCC)c1ccccc1C(=O)O | -10
Cc1csc(NC(=O)c2ccoc2C)n1 | -56
CC(=O)NCc1ccc(-c2csc(N)n2)s1 | 7
O=C1C2CC=CCC2C(=O)N1c1n[nH]c(Cc2ccccc2)n1 (configuration not stated) | 1
Cc1c(C(=O)O)oc2ccc(S(=O)(=O)NCc3ccc4c(c3)OCO4)cc12 | -4
CC(C)CCn1c(Sc2nc3ccccc3s2)nc2c1c(=O)[nH]c(=O)n2C | 12
